HUVEC tox TNFa: cytotoxicity in TNFa-stimulated HUVEC, primary screen, cytotoxicity control for VCAM1 expression modulator project, imaging, Hoechst nuclei count; 93,000 compounds, 0.17% hits; cell count reduction, % at 2 µM; HUVEC TNFalpha-stimulated, Hoechst cell count;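 active = cell count reduction exceeding the screen mean by over 5 SD, scaled to untreated wells per plate, cut at about 78% in these data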;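 note: cells counted after 24 h of TNF alpha exposure following the 1 h pretreatment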
E-sel TNF inh: E-selectin induction blockers in HUVEC – imaging, immunofluorescence, high content, primary screen | HUVEC TNFa-induced E-selectin immunofluorescence | inhibition, % at 2 µM | 120,000 compounds, 0.71% hits | AID 1246, 2008;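 active = inhibition above the batch mean plus 3 SD, and confirmed as a hit on visual image review, cut at about 43% in these data; inconclusive = passes the inhibition cutoff but fails visual image review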
VCAM1 TNFa inh: inhibitors of TNFa-induced VCAM1 expression, primary screen, imaging, HUVEC, TNFa stimulus, immunofluorescence; 95,000 compounds, 0.48% hits; HUVEC TNFa-induced VCAM-1 immunofluorescence, high-content imaging; inhibition, % at 2 µM;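 active = inhibition above the batch mean plus 3 SD, with images confirmed as a hit by eye, cut at about 37% in these data; inconclusive = inhibition above that limit but hit not confirmed in images; inactive = inhibition not above that limit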
IL1B NFkB inh: inhibitors of IL-1B driven NFkB p65 nuclear import, primary screen, imaging, HUVEC, IL-1B stimulus, high-content imaging | 94,000 compounds, 0.43% hits | inhibition, % at 2 µM | HUVEC IL-1B NFkB p65 nuclear translocation imaging;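 active = inhibition above about 30% together with a positive call from visual inspection of the well image, limit read from the data; inconclusive = inhibition above a set limit but visual check negative; inactive = inhibition not above a set limit, visual check negative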;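 note: nuclear over cytoplasmic p65 intensity ratio measured by imaging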
IL1B NFkB pot: enhancers of NFkB p65 translocation in HUVEC – imaging, IL-1B stimulus, high-content imaging, primary screen; 94,000 compounds, 0.3% hits; activation, % at 2 µM; HUVEC IL-1B NFkB p65 nuclear translocation imaging;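 active = activation above 40%, about the mean plus 3 SD, also judged a hit on visual image review; inconclusive = activation above 40% but not a hit on visual review; inactive = activation not above 40% and no visual hit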;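 note: percent activation is computed from the nuclear over cytoplasmic p65 intensity ratio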
IL1B cytotox: cytotoxicity in IL-1B stimulated HUVEC, primary screen, cytotoxicity control for IL-1B NFkB translocation project, imaging, Hoechst nuclear count, IL-1B stimulus | 94,000 compounds, 0.41% hits | cell count reduction, % at 2 µM | HUVEC cell count loss;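 active = cell count reduction more than 3 SD above the screen-wide mean, cut at about 70% in these data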
Hits are given with their value. An excerpt weighted towards active compounds, which were near 1.7% of everything screened.

Screening COc1ccc(NC(=O)COC(=O)CCCc2c[nH]c3ccccc23)cc1 returned E-sel TNF inh inactive, VCAM1 TNFa inh inactive, IL1B NFkB inh inactive, IL1B NFkB pot inactive and IL1B cytotox inactive.
CCN1C(=O)/C(=C\c2cn(-c3ccccc3)nc2-c2cccnc2)SC1=S was read as E-sel TNF inh 83.3.
`CCc1c(C)nc2ncnn2c1N1CCC(C(=O)N2CCN(c3ccc(F)cc3)CC2)CC1` gave HUVEC tox TNFa inactive, E-sel TNF inh 55, VCAM1 TNFa inh inactive, IL1B NFkB inh inactive, IL1B NFkB pot inactive and IL1B cytotox inactive.
O=C(Nn1c(O)c(C=C2N=c3ccccc3=N2)sc1=S)c1ccccc1 was read as HUVEC tox TNFa inactive, E-sel TNF inh inactive, VCAM1 TNFa inh inactive, IL1B NFkB inh inactive, IL1B NFkB pot inactive and IL1B cytotox 88.
C=CCOc1ccccc1/C=c1\sc2nc(-c3oc4ccccc4c3C)nn2c1=O was read as HUVEC tox TNFa inactive, E-sel TNF inh inactive, VCAM1 TNFa inh inactive, IL1B NFkB inh inactive, IL1B NFkB pot inactive and IL1B cytotox inactive.
`CCOC(=O)N1CCN(C(=S)Nc2cccc(C)c2)CC1` gave HUVEC tox TNFa inactive, E-sel TNF inh inactive, VCAM1 TNFa inh inactive, IL1B NFkB inh inactive, IL1B NFkB pot inactive and IL1B cytotox inactive.
Cc1ccc(-c2cc(NC(=O)CCl)n(-c3ccccc3)n2)cc1 was read as HUVEC tox TNFa inactive, E-sel TNF inh 86, VCAM1 TNFa inh inactive, IL1B NFkB inh inactive, IL1B NFkB pot inactive and IL1B cytotox inactive.
Screening O=C(Nc1ccc(-c2cn3ccsc3n2)cc1)C1CCCC1 returned HUVEC tox TNFa inactive, E-sel TNF inh inactive, VCAM1 TNFa inh inactive, IL1B NFkB inh 100, IL1B NFkB pot inactive and IL1B cytotox 90.
Screening CCOc1ccccc1NC(=O)/C(C#N)=C/c1c(C)nn(-c2ccc(F)cc2)c1Cl returned E-sel TNF inh inactive.
Screening O=C(COc1ccc(S(=O)(=O)Nc2ccccc2)cc1)N1CCOCC1 returned E-sel TNF inh inactive, IL1B NFkB inh inactive, IL1B NFkB pot inactive and IL1B cytotox inactive.
For O=C(CCc1ccccc1)NCCC1=CCCCC1 the results were E-sel TNF inh 74.9.
For CCOc1ccc(OCc2ccc(C(=O)N3N=C(C(F)F)CC3(O)C(F)F)o2)cc1 (stereo not drawn) the results were HUVEC tox TNFa inactive, E-sel TNF inh inactive, VCAM1 TNFa inh inactive, IL1B NFkB inh inactive, IL1B NFkB pot 45 and IL1B cytotox inactive.
For CC(C)N1CC(O)=C(c2nc3ccccc3[nH]2)C1=N the results were HUVEC tox TNFa 100, IL1B NFkB inh inactive, IL1B NFkB pot inactive and IL1B cytotox inactive.
Screening COc1ccccc1/C=c1\sc2nc(-c3ccccc3OC)nn2c1=O returned HUVEC tox TNFa inactive, E-sel TNF inh inactive, VCAM1 TNFa inh inactive, IL1B NFkB inh inactive, IL1B NFkB pot 52 and IL1B cytotox inactive.
COc1cccc(-n2nc3c(-n4ncc(C#N)c4N)nnc(C)c3c2C)c1 was read as HUVEC tox TNFa inactive, E-sel TNF inh inactive, VCAM1 TNFa inh inactive, IL1B NFkB inh 46, IL1B NFkB pot inactive and IL1B cytotox inactive.
COC(=O)c1nnn(-c2nc(N(C)C)nc(N(C)C)n2)c1C was read as E-sel TNF inh inactive.
O=c1c2cn[nH]c2[nH]c(=S)n1-c1cccc(Cl)c1 was read as E-sel TNF inh inactive.
`COc1cc(C(=O)Nc2ccc(NC(=O)c3ccco3)nc2)cc(OC)c1OC` gave HUVEC tox TNFa inactive, E-sel TNF inh inactive, VCAM1 TNFa inh inactive, IL1B NFkB inh inactive, IL1B NFkB pot inactive and IL1B cytotox inactive.
For CC(C)(C)NC(=O)C(c1ccsc1)N(CCc1ccccc1)C(=O)Cn1nnc2ccccc21 (stereo not drawn) the results were HUVEC tox TNFa inactive, E-sel TNF inh inactive, VCAM1 TNFa inh inactive, IL1B NFkB inh 58, IL1B NFkB pot inactive and IL1B cytotox inactive.
For COc1cc(C(=O)Nc2cccc3cccnc23)cc(OC)c1OC the results were HUVEC tox TNFa inactive, E-sel TNF inh inactive, VCAM1 TNFa inh inactive, IL1B NFkB inh 38.6, IL1B NFkB pot inactive and IL1B cytotox inactive.
Screening N#Cc1ccsc1NC(=O)COC(=O)c1ccc2ccccc2c1 returned E-sel TNF inh 97.
Cc1cc(NC(=O)CN2C(=O)NC3(CCCCC3C)C2=O)no1 (stereo not drawn) was read as E-sel TNF inh inactive.
For COc1ccc(C2CC(c3cccs3)=NN2c2nc(-c3ccccc3)cs2)cc1OC (stereo not drawn) the results were HUVEC tox TNFa inactive, E-sel TNF inh inactive, VCAM1 TNFa inh inactive, IL1B NFkB inh inactive, IL1B NFkB pot inactive and IL1B cytotox inactive.
`COc1ccc(CC2(CO)CCN(Cc3nc(C(C)C)cs3)CC2)cc1` gave E-sel TNF inh inactive.
`C=CCNC(=O)NC(=O)COC(=O)c1nc2nccc(C)n2n1` gave E-sel TNF inh inactive.
For COc1ccc2nc(SCC(=O)Nc3ccccc3)[nH]c2c1 the results were E-sel TNF inh inactive.
For CCOC(=O)c1cnn(-c2nc(-c3ccc(C)cc3)cs2)c1C(F)(F)F the results were HUVEC tox TNFa inactive, VCAM1 TNFa inh 96.3, IL1B NFkB inh inactive, IL1B NFkB pot inactive and IL1B cytotox inactive.
Screening O=C(CNc1cc(S(=O)(=O)N2CCOCC2)ccc1N1CCCC1)N1CCc2ccccc21 returned E-sel TNF inh inactive.
O=C(NCCc1csc(-c2cccnc2)n1)c1ccccc1 was read as HUVEC tox TNFa inactive, E-sel TNF inh inactive, VCAM1 TNFa inh inactive, IL1B NFkB inh inactive, IL1B NFkB pot inactive and IL1B cytotox inactive.
For CCc1cc(C(=O)Nc2ccccc2)cs1 the results were E-sel TNF inh 63.
Screening O=C(COC(=O)c1cccnc1Cl)NCc1ccco1 returned E-sel TNF inh inactive.
For Cc1ccc(S(=O)(=O)N2CCOCC2)cc1N/N=C(\C#N)c1nc2ccccc2[nH]1 the results were E-sel TNF inh inactive.
Screening CN(C(=S)Nc1ccc(Oc2ccccc2)cc1)c1ccc(O)cc1 returned E-sel TNF inh 87.1.
For CN(C(=S)Nc1ccccc1)c1ccccc1 the results were E-sel TNF inh inactive.
For Cc1ccc(C(=O)NCc2nnc(SCC(=O)Nc3sc4c(c3C#N)CCCC4)n2C)cc1 the results were HUVEC tox TNFa inactive, E-sel TNF inh inactive, VCAM1 TNFa inh inactive, IL1B NFkB inh inactive, IL1B NFkB pot inactive and IL1B cytotox 82.

Screens as filed in PubChem BioAssay.
